Results filed as inconclusive are left out. Calls of active or inactive are those of the source. Unless noted, calls follow the shape of the dose curve; as a rule, active = well fitted curve in the direction sought with a large enough effect in the repeat runs; inconclusive = weak or mixed curves; inactive = no such curve, though single readings can be large; an effect the other way counts as inactive or inconclusive.
How the values were obtained:
[1] = qHTS assay to identify small molecule antagonists of the retinoid acid receptor (RAR) signaling pathway - cell viability counter screen (AID 1159551); also: nearly all actives have a fitted effect of over 35% in size
Method in brief: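 In this counter screen, the RARE-luciferase line C3RL4 was exposed for 6 h at 37 C and 5% CO2 to compounds with retinol at 1 uM final. Cellular ATP, read by luminescence, served as the viability measure.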

[2] = qHTS assay to identify small molecule antagonists of the retinoic acid receptor (RAR) signaling pathway (AID 1159552; also: nearly all actives have a fitted effect of over 50% in size)
Method in brief: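 Quantitative HTS in C3RL4 RARE-luciferase reporter cells. Compounds were added with 1 uM (final) retinol; luminescence was read after 6 hr.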

[3] = qHTS assay to identify small molecule agonists of the retinoic acid receptor (RAR) signaling pathway (AID 1159553)
Method in brief: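 In this cell-based screen, 1,000 C3RL4 cells per well were cultured overnight, dosed with test chemicals in DMSO for 6 hr, and assessed for RARE luciferase luminescence.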

[4] = qHTS assay to identify small molecule antagonists of the estrogen related receptor (ERR) signaling pathway from Tox21 library - cell viability counter screen (AID 1224834); also: nearly all actives have a fitted effect of over 30% in size
Method in brief: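 Counter screen run in ERR cells (2,000 cells/well): cells pre-incubated 6 h, then treated with compounds for 17.5 h at 37 C. Fluorescence was read 30 min after CellTiter-Fluor addition.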

[5] = target: Luciferin 4-monooxygenase (Photinus pyralis) (UniProt P08659); test: qHTS assay to identify small molecule inhibitors of firefly luciferase (AID 1224835); also: nearly all actives have a fitted effect of over 25% in size
Chain of Luciferin 4-monooxygenase (Photinus pyralis) (P08659 whole entry, looked up): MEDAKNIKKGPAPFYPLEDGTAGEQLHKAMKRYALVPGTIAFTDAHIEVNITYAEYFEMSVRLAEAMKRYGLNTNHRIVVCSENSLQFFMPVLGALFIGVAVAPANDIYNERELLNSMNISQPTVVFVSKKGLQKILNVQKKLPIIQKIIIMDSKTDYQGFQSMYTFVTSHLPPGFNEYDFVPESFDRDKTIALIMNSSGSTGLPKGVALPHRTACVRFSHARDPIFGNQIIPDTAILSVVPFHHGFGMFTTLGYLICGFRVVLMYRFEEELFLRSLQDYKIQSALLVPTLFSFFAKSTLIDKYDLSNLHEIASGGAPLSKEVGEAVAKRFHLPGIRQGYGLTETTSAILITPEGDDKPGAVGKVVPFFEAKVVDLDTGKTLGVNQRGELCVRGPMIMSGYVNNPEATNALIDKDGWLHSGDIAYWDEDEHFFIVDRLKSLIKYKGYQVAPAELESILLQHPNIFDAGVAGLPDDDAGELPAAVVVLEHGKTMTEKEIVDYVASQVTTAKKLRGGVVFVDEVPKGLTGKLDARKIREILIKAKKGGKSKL
Method in brief: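 Biochemical qHTS: compounds run as interplate titrations against purified firefly enzyme, with D-luciferin and ATP each at its KM concentration. Light output recorded by CCD imaging.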

[6] = qHTS assay to identify small molecule agonists of the constitutive androstane receptor (CAR) signaling pathway - cell viability counter screen (AID 1224836); also: nearly all actives have a fitted effect of over 45% in size
Method in brief: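 Counter screen multiplexed with the CAR reporter readout: HepG2 cells co-transfected with hCAR and the CYP2B6-2.2kb construct receive a 15-concentration compound series and 0.75 uM PK11195 (final), then CellTiter-Fluor fluorescence is read after 23 h.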

[7] = qHTS assay to identify small molecule antagonists of the constitutive androstane receptor (CAR) signaling pathway - cell viability counter screen (AID 1224837); also: nearly all actives have a fitted effect of over 45% in size
Method in brief: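 CITCO at 50 nM final was added alongside compounds (15 concentrations) to double-stable hCAR/CYP2B6-2.2kb HepG2 cells. Following 23 hr at 37 C, cell viability was quantified by CellTiter-Fluor fluorescence intensity.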

[8] = qHTS assay to identify small molecule antagonists of the estrogen related receptor signaling pathway with the pleiotropic PPARgamma coactivator (PGC) from Tox21 10K library - cell viability counter screen (AID 1224840; active = well fitted cell-killing curve with a large enough effect in the repeat runs, not every such curve was filed as active; also: nearly all actives have a fitted effect of over 40% in size)
Method in brief: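 Readout: fluorescence intensity from CellTiter-Fluor after 30 min at 37 C/5% CO2. Preceded by 17.5 h treatment of PGC/ERR cells with DMSO-dissolved compounds, added 6 h post-seeding.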

[9] = qHTS assay to identify small molecule antagonists of the estrogen related receptor signaling pathway with the pleiotropic PPARgamma coactivator (PGC) from Tox21 10K library (AID 1224841; call rule not given here; also: actives are mostly falling curves and most rising ones were filed inactive; nearly all actives have a fitted effect of over 50% in size)
Method in brief: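 One-Glo luminescence, measured after half an hour at room temperature, quantified reporter output of PGC/ERR cells. These had been plated at 2,000 per well, incubated 6 h, dosed with compounds in DMSO, then kept 18 h at 37 C.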

[10] = qHTS assay to identify small molecule agonists of the estrogen related receptor signaling pathway with the pleiotropic PPARgamma coactivator (PGC) from Tox21 10K library (AID 1224842); also: nearly all actives have a fitted effect of over 15% in size
Method in brief: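 PGC/ERR reporter cell line, 2,000 cells per well, incubated 6 h at 37 C before 23 nL compound in DMSO was added. After 18 h at 37 C, One-Glo luminescence read following 30 min at room temperature.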

[11] = target: Thyrotropin receptor (Homo sapiens) (UniProt P16473); test: qHTS assay to identify small molecule agonists of the thyroid stimulating hormone receptor (TSHR) signaling pathway (AID 1224843; calls by dose curve; also: nearly all actives have a fitted effect of over 45% in size)
Chain of Thyrotropin receptor (Homo sapiens) (P16473 whole entry, looked up): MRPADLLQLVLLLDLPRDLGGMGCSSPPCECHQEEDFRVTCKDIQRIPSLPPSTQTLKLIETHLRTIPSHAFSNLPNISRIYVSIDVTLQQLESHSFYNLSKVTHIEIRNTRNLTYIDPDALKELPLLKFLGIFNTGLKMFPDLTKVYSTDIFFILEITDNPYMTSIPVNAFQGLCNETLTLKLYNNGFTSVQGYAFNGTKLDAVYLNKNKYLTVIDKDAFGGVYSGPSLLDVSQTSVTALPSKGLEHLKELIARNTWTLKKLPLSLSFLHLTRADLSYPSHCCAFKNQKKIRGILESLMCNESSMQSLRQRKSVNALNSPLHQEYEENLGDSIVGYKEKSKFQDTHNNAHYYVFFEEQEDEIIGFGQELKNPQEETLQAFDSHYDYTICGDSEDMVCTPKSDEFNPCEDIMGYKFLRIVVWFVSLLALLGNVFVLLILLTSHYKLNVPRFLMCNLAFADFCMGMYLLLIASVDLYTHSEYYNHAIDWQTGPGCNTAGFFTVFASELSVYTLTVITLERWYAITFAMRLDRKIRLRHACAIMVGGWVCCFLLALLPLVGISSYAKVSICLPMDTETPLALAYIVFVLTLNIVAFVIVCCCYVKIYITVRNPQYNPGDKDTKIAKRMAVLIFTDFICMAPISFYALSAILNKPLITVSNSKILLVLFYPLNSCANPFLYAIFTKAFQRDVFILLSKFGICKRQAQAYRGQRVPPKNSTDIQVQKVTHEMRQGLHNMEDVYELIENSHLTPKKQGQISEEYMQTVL
Method in brief: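 Agonist-mode screen: TSHR HEK293 cells received test chemicals for half an hour at room temperature, then HTRF cAMP detection reagents for one hour prior to fluorescence measurement. Each chemical ran as a 15-concentration series, triplicated.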

[12] = qHTS assay to identify small molecule agonists of H2AX (AID 1224845; active = well fitted activation curve with a large enough effect in the signal ratio in the repeat runs, not every such curve was filed as active; the % refers to the signal ratio)
Method in brief: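 Wild-type CHO-K1 cells, plated overnight, exposed 3hr at 37C to 15 concentrations (0.76% DMSO final). Lysed, then HTRF anti-pH2AX (S139) cryptate and anti-H2AX-d2 antibodies, 24 hr room temperature; 665/620 nm emission read.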

[13] = qHTS assay to identify small molecule agonists of the hypoxia (HIF-1) signaling pathway (AID 1224846; active = well fitted activation curve with a large enough effect in the signal ratio in the repeat runs, not every such curve was filed as active; the % refers to the signal ratio)
Method in brief: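 ME-180 HRE-bla reporter cells; compounds in DMSO, 17 h at 37C; read-out beta-lactamase via CCF4-AM FRET.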

[14] = qHTS assay to identify small molecule agonists of H2AX - cell viability counter screen (AID 1224847; calls by dose curve; also: top concentration of the series differs between compounds; nearly all actives have a fitted effect of over 30% in size)
Method in brief: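 We seed wild-type CHO-K1 cells overnight, treat them for 3 hr at 37C with compounds in 15-concentration series, and quantify remaining viability by CellTiter-Glo luminescence.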

[15] = qHTS assay to identify small molecule antagonists of the estrogen related receptor (ERR) signaling pathway from Tox21 library (AID 1224848); also: nearly all actives have a fitted effect of over 50% in size
Method in brief: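 Quantitative high-throughput format: ERR reporter cells (2,000/well) pre-incubated 6 h, treated 18 h at 37 C with compounds in DMSO alongside positive and negative controls, then read by ONE-Glo luminescence.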

[16] = qHTS assay to identify small molecule agonists of the estrogen related receptor (ERR) signaling pathway from Tox21 library (AID 1224849; calls by dose curve; also: nearly all actives have a fitted effect of over 15% in size); conditions: ERR reporter cell line, ONE-Glo luciferase, 18 h; at 92.4 µM (top of the series) unless noted
Method in brief: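 Luciferase activity in ERR pathway reporter cells served as the agonist readout; exposure lasted 18 h at 37 C, with ONE-Glo detection after 30 min at room temperature.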

[17] = qHTS RealTime-Glo MT Cell Viability Assay in HepG2 cells - 24 hour (AID 1224867); also: nearly all actives have a fitted effect of over 50% in size
Method in brief: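 Viability was tracked continuously by NanoLuc luminescence from prosubstrate reduced by living HepG2 cells, at successive time points over 40 h of compound exposure. Cells with reagent were preincubated 5 h at 37 °C before compound addition.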

[18] = qHTS assay to identify small molecule agonists of the hypoxia (HIF-1) signaling pathway - cell viability counter screen (AID 1224844; calls by dose curve; also: nearly all actives have a fitted effect of over 50% in size)
Method in brief: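 In this counter screen, HRE-bla ME-180 cell viability after 17 hrs of compound exposure at 37C was read by CellTiter-Glo luminescence, multiplexed with the beta-lactamase reporter measurement.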

[19] = target: Nuclear receptor subfamily 1 group I member 3 (Homo sapiens) (UniProt Q14994); test: qHTS assay to identify small molecule antagonists of the constitutive androstane receptor (CAR) signaling pathway (AID 1224838); also: nearly all actives have a fitted effect of over 40% in size
Chain of Nuclear receptor subfamily 1 group I member 3 (Homo sapiens) (Q14994 whole entry, looked up): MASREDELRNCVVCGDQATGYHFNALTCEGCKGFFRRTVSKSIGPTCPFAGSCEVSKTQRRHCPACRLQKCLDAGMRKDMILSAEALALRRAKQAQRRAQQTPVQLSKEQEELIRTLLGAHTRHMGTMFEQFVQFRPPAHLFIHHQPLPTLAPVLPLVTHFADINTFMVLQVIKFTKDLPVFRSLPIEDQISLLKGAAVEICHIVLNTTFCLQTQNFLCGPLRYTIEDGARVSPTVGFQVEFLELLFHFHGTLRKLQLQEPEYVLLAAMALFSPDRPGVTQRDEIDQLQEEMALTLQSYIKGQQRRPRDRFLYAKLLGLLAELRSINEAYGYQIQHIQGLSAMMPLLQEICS
Method in brief: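 Inhibition of CITCO-driven (50 nM final) CYP2B6 reporter expression is measured in HepG2 cells stably carrying hCAR. Fifteen compound concentrations are applied for 24 h at 37 C, followed by luciferase luminescence.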

[20] = target: Nuclear receptor subfamily 1 group I member 3 (Homo sapiens) (UniProt Q14994); test: qHTS assay to identify small molecule agonists of the constitutive androstane receptor (CAR) signaling pathway (AID 1224839); also: nearly all actives have a fitted effect of over 15% in size
Method in brief: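 A 15-concentration quantitative screen uses HepG2 cells co-transfected stably with human CAR and CYP2B6-2.2kb reporter. Treatment lasts 24 h with 0.75 uM PK11195 final present; ONE-Glo luminescence is the signal.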
% is scaled to controls: 0 for no effect and ±100 for the full control effect.

C=CCn1cc[n+](C)c1
inactive: outcome [1] | outcome [2] | Potency [3] | outcome [4] | Potency [5] | outcome [6] | outcome [7] | outcome [8] | Potency [9] | Potency [10] | Potency [11] | outcome [12] | outcome [13] | outcome [14] | outcome [15] | activity change, positive = activation [16] 5.14% | outcome [17]

CC(O)C(CO)C(C)O (centres undefined)
inactive: outcome [1] | outcome [2] | Potency [3] | outcome [4] | Potency [5] | outcome [6] | outcome [7] | outcome [8] | Potency [11] | outcome [18] | outcome [12] | outcome [13] | outcome [14] | outcome [17]

CC(C)(C)C(=O)CCc1ccc(Cl)cc1
inactive: outcome [1] | outcome [2] | Potency [3] | outcome [4] | Potency [5] | outcome [6] | outcome [19] | Potency [20] | outcome [8] | Potency [9] | Potency [10] | outcome [18] | outcome [12] | outcome [13] | outcome [14] | outcome [15] | activity change, positive = activation [16] 2.37% | outcome [17]

CCCCCCCC(=O)N(C)C
inactive: outcome [1] | outcome [2] | Potency [3] | outcome [4] | Potency [5] | outcome [6] | outcome [19] | Potency [20] | outcome [8] | Potency [9] | Potency [10] | outcome [18] | outcome [12] | outcome [13] | outcome [14] | outcome [15] | activity change, positive = activation [16] 2.8% | outcome [17]

CNCCc1ccccn1
inactive: outcome [1] | outcome [2] | Potency [3] | outcome [4] | Potency [5] | outcome [6] | outcome [7] | outcome [8] | Potency [11] | outcome [18] | outcome [12] | outcome [14] | outcome [17]

N#Cc1cc(NC(=O)C(=O)O)c(Cl)c(NC(=O)C(=O)O)c1
inactive: outcome [1] | outcome [2] | Potency [3] | outcome [4] | Potency [5] | outcome [6] | outcome [8] | Potency [11] | outcome [18] | outcome [12] | outcome [13] | outcome [17]

CC(=O)Nc1ccc(S(=O)(=O)Nc2cc(C)on2)cc1
inactive: outcome [1] | outcome [2] | Potency [3] | outcome [4] | Potency [5] | outcome [6] | outcome [7] | outcome [8] | Potency [11] | outcome [18] | outcome [12] | outcome [13] | outcome [17]

Cc1cc2c(cc1CC(=O)c1sccc1S(=O)(=O)Nc1onc(C)c1Cl)OCO2
inactive: outcome [1] | outcome [2] | Potency [3] | outcome [4] | Potency [5] | outcome [6] | outcome [19] | Potency [20] | outcome [8] | outcome [18] | outcome [12] | outcome [13] | outcome [14] | outcome [17]

Source: PubChem BioAssay (Tox21)
